Our source for the inhibition values is PubChem BioAssay AID2216 (Broad Institute, 2009).

Structures are written as SMILES. Hit rate of the full screen: of about 300,000 compounds, about 3,300 (1.1%) were called active. Not shown: some 6% with an inconclusive outcome. This is one part of a sample in which actives are shown more often than they occur. A number with no mark means an inactive call.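 How the source made its calls: active means more than half of the replicate wells show a fall in the fluorescence ratio signal beyond about 16% (limit read from the data, passing the limit was not always enough); inconclusive means exactly half of the replicate wells pass the set limit; inactive means fewer than half of replicates pass the limit.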

The assay deals with Ran GTPase (GTP-bound) - importin-beta complex. Put plainly: inhibitors of RanGTP-importin-beta interaction, primary screen, biochemical, FRET, CFP-Ran, YFP-importin-beta, homogeneous (AID 2216).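 Further: 0% = DMSO wells and 100% = Ran loaded with GDP instead of GTP.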 Conditions: cell-free CFP-Ran/YFP-importin-beta FRET ratio; stronger effect = higher value; concentration not given here.
`CCOc1ccc(NS(=O)(=O)c2ccc(C(=O)NCC(c3ccccc3OC)N3CCCC3)cc2)cc1` (stereo not given): the inhibition (in general, the relative decrease from the control value, in per cent) is -3.36%.
For `CC(=O)NCC(=O)N1CCC(n2nccc2NC(=O)CCCc2ccccc2)CC1`, the inhibition is -2.9%.
The same measure for `CCCC1OC23CCCCC2C(C#N)(C#N)C1(C#N)C(=N)O3` (stereo not given): 41.6% (active); for `CN1CCN(c2ccc(NC(=O)c3ccc4c(c3)[nH]c(=O)n4Cc3ccc(F)cc3)cc2)CC1`: 0.81%; for `Cc1cc(C)c(S(=O)(=O)n2cc(C(C)C(N)C(=O)O)c3ccccc32)c(C)c1` (stereo not given): -3.39%.
`O=C(c1ccc(F)cc1)N1CCC(C(=O)N2CCN(S(=O)(=O)c3ccccc3Br)CC2)CC1`: the inhibition is 4.17%.
The same measure for `CCOC(=O)c1c(C)oc2cc(Sc3ccccc3)c(O)c(O)c12`: -4.55%; for `CCOCCCNC(=O)c1cc2c(=O)n3ccccc3nc2s1`: -3.33%.
The same measure for `COc1ccc(C2CC(c3cccs3)=NN2c2ccc(F)cc2)cc1OC` (stereo not given): 53.2% (active); for `O=C(COC(=O)c1cnccn1)Nc1ccc(Cl)cc1C(F)(F)F`: 1.07%; for `Cc1cc(/C=C2/SC(=O)N(CC(=O)N3CCCC3)C2=O)c(C)n1C`: -0.395%.
Next, `Fc1ccccc1COc1cccc2cccnc12`: 1.44%; `Cc1cccn2c(=O)c3cc(C(=O)N4COCC4(C)C)n(C)c3nc12`: -4.28%.
In the case of `NC(=O)c1c(Nc2nc3c(F)cccc3s2)sc2c1CCCC2`, the inhibition was 154% (active).
`COc1cc(C2C(C#N)=C(N)Oc3n[nH]c(-c4ccccn4)c32)cc(OC)c1OC` (stereo not given): the inhibition is -0.727%.
The same measure for `N#CC1=C(N)Oc2c(sc3ccccc23)C1c1ccco1` (stereo not given): 54.7% (active); for `Cn1c(NC(=O)c2ccccc2)nc2ccccc21`: 5.33%.
Consider `CSCCC(NC(=O)c1ccco1)C(=O)Nc1cc(C)ccn1` (stereo not given), for which the inhibition is -2.09%.
As for `CCOc1ccc(S(=O)(=O)NCCSc2ccccc2)cc1`, the inhibition is -0.375%.
For `CCOC(=O)c1c(NC(=O)NC(C)(C)C)sc2c1CCN(C)C2`, the inhibition is 12%.
As for `CCN1C(=O)[C@@H]2[C@@H](c3ccc(-c4cccc(Cl)c4)cc3)N3CCC[C@@]3(C(=O)OC)[C@@H]2C1=O`, the inhibition was 0.656%.
Consider `Cc1ccccc1OCC(=O)NNC(=O)c1ccc(-n2cncn2)c([N+](=O)[O-])c1`, for which the inhibition was 3.51%.
Consider `Cc1ccc(N2C(=O)C3CC3C2=O)cc1` (stereo not given), for which the inhibition was 1.85%.
The same measure for `O=C(N1CCOCC1)N1CCOCC1`: -2.74%; for `CCN(CC)c1ccc(NC(=O)c2ccc(=O)[nH]c2)cc1S(=O)(=O)Nc1ccc(OC)cc1`: -0.956%.
Take `Cn1nccc1CNC(=O)c1ccnn1C`: the inhibition is -4.46%.
The same measure for `Cc1cc(C)c2c3c(sc2n1)C(c1ccccc1)C(C#N)=C(N)O3` (stereo not given): 14.9%.
The same measure for `CCOC(=O)c1cc2c(ccn2C)n1CC(=O)N1CCC(C)CC1`: 24.7% (active); for `C=CCSc1nnc2c(n1)-c1cccc3cccc-2c13`: 6.48%; for `CC(=O)Cc1nsc(NC(=O)c2ccc(Cl)cc2Cl)n1`: 1.86%.
Next, `CCOC(=O)C1CCN(Cc2c(C(=O)N3CCOCC3)nc3c(C)cccn23)CC1`: -0.645%; `Cn1c2ccccc2n2c(=O)c(=O)n(CC(=O)c3ccc(F)cc3)nc12`: 23.2% (active).
Consider `CCOc1ccc(C(=O)NC2CCN(C(=O)Nc3ccccc3OC)CC2)cc1`, for which the inhibition was -1.22%.
The same measure for `CCCCNC(=O)CCNC(=O)c1ccc(C(C)(C)C)cc1`: 3.77%; for `COC(=O)Cc1cc(=O)n(-c2nc3ccccc3s2)[nH]1`: 18.9% (active); for `O=C(NCCOc1cccnc1)c1ccc(OC2CCN(Cc3ccccn3)CC2)cc1`: 0.854%.
Regarding `CCOc1ccc(NC(=O)COc2ccc(C(=O)N3CCC(C(N)=O)CC3)cc2OC)cc1`, the inhibition is 1.65%.
Next, `Cc1cc(C)c2nc(-c3ccco3)cc(C(=O)O)c2c1`: -1.33%; `COCCNc1nc2nonc2nc1N1CCCC1c1nccs1` (stereo not given): 24.9% (active); `CCOc1ccc(C2C(C#N)=C(N)N(N(C)C)C3=C2C(=O)CCC3)cc1` (stereo not given): -2.69%.
Regarding `COc1ccccc1/C=C/C(=O)NC(=S)N1CCOCC1`, the inhibition is -1.73%.
As to `Cc1c(C)n2c(SCC(=O)NC3CCCC3)nnc2[nH]c1=O`, the inhibition is 1.36%.
Regarding `N#Cc1c(N)n(CCOC(=O)c2ccc(Cl)cc2)c2nc3ccccc3nc12`, the inhibition is 39.9% (active).
Take `O=C(CNS(=O)(=O)c1ccccc1)N1CCN(C(=O)c2ccco2)CC1`: the inhibition is 1.51%.
The same measure for `O=C(Oc1ccc(-c2nnco2)cc1)c1ccc(F)c(S(=O)(=O)N2CCOCC2)c1`: 1.51%; for `Brc1cnc2ccccc2c1N1CCCCC1`: -1.98%; for `COC(=O)C1=CN(Cc2ccc(OC)cc2)C=C(C(=O)OC)C1c1ccc(O)c(OC)c1`: 18.3% (active).
Next, `CCOc1ccc(C(=O)NCCCN2CCCC2=O)cc1`: 3%; `COc1ccc(CNC(=O)COC(=O)CCS(=O)(=O)c2ccc(C)cc2)cc1OC`: 2.29%; `CCN(CCO)C(=S)Nc1cc(C(=O)OC)ccc1C(=O)OC`: 16.3% (active).
Next, `COc1cccc(COC(=O)C2CCN(S(=O)(=O)c3cccs3)CC2)c1OC`: 8.84%; `CCN1CCN(CC(=O)Nc2sc3c(c2C#N)CCC3)CC1`: -1.32%; `COc1ccc(-c2cc(C(=O)Nc3ccccc3O)c3ccccc3n2)cc1`: 5.76%.
Take `CC1CN(C(=S)Nc2ccc(Br)cc2Cl)CC(C)O1` (stereo not given): the inhibition was -3.05%.
The same measure for `CCCCn1c(N)c(N(CC(C)C)C(=O)c2ccc(-n3c(C)ccc3C)cc2)c(=O)[nH]c1=O`: 2.98%.
Regarding `COc1ccc(/C(O)=C2/C(=O)C(=O)N(CCCN(C)C)C2c2ccccc2)cc1OC` (stereo not given), the inhibition was 3.13%.
Next, `Cc1sc2ncnc(N3CCC(C(=O)NNC(=O)c4ccc(F)cc4)CC3)c2c1C`: 0.666%.
For the compound `CC(=O)c1ccc(NC(=O)CSC(=S)N2CCCC2)cc1`, the inhibition was -0.968%.
As to `CC(Oc1ccc(F)cc1)C(=O)Nc1ccccc1C(=O)NC1CC1` (stereo not given), the inhibition is -6.02%.
Next, `COc1ccc(C(CNC(=O)c2cccc(NS(=O)(=O)c3ccc(C)c(F)c3)c2)N2CCCC2)cc1` (stereo not given): -0.978%.
